Several values for one entry are separate records, joined by “and”; a condition that tells them apart may be missing. Identical values can stand only once. Results filed as inconclusive are left out. A structure can be active in one record and inactive in another. Activity calls are given as the source filed them. Unless noted, the call rests on the fitted dose curve.

Results on seven compounds are retold here after PubChem BioAssay (Tox21).

The nature of assay [1]: Nuclear factor erythroid 2-related factor 2/antioxidant responsive element (Nrf2/ARE) small molecule agonists: qHTS cell viability counter screen in human keratinocytes (AID 1919968; active means well fitted curve in the direction sought with a large enough effect in the repeat runs; an effect the other way counts as inactive or inconclusive; further: nearly all actives have a fitted effect of over 55% in size; further: potency means the concentration at half of the fitted maximal effect). Summed up:
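Measured as CellTiter-Fluor fluorescence, this readout tracks cytotoxicity in the same wells as the ARE-luciferase screen. HaCaT reporter cells (1,500/well) received compounds after a 5 h pre-incubation and were exposed for 23 h.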
For orientation: In qHTS, concentration-response curves come from the screen itself.

A short description of assay [2]: Nuclear factor erythroid 2-related factor 2/antioxidant responsive element (Nrf2/ARE) small molecule agonists: luciferase reporter gene qHTS assay in human keratinocytes (AID 1919969). Further: nearly all actives have a fitted effect of over 35% in size. Further: potency means the concentration at half of the fitted maximal effect.
The target in assay [3] is Gonadotropin-releasing hormone receptor (Homo sapiens) (UniProt P30968). The assay can be described thus: Human gonadotropin-releasing hormone receptor (GnRHR) small molecule agonists, calcium flux assay in GnRHR-HEK293 cells (AID 1920063). Further: nearly all actives have a fitted effect of over 35% in size. Summed up: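 Fluorescence kinetics (480 nm excitation, 540 nm emission; 3 min, 1 s steps) report calcium mobilisation in human GnRHR-HEK293 cells in agonist mode. Dye incubation: 1 h, 37 C.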
Gonadotropin-releasing hormone receptor (Homo sapiens), sequence (P30968 whole entry, looked up): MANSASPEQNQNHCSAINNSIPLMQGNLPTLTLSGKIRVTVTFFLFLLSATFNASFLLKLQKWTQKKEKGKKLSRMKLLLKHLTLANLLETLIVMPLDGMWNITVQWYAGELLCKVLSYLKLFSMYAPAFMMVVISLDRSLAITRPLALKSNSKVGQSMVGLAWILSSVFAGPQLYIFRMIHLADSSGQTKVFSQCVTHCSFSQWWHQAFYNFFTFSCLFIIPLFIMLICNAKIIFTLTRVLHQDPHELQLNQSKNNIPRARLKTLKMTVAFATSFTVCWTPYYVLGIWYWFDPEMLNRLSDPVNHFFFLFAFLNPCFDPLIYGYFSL
In general terms: Calcium assays in cells follow changes in intracellular calcium, usually with a dye or a luminescent sensor.

In assay [4] the target is KiSS-1 receptor (Homo sapiens) (UniProt Q969F8). Briefly: Human kisspeptin (KISS1R) small molecule agonists, calcium flux assay in KISS1R-HEK293 cells (AID 1920064; active means well fitted curve in the direction sought with a large enough effect in the repeat runs; an effect the other way counts as inactive or inconclusive). Summed up:
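Measures KISS1R agonism through calcium-sensitive dye fluorescence in stably transfected HEK293 cells, read for 3 min after pin-tool compound delivery; 15-point titrations in triplicate.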

Assay [5] can be described thus: G protein-coupled receptor (GPCR) small molecule agonists, calcium flux assay: HEK293 wild type cell line counter screen (AID 1920065). Summed up: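 Readout: fluorescence at 480 nm excitation/540 nm emission, sampled at 1 s intervals for 3 min. Cells had been cultured 18 h, then dye-loaded 1 h at 37 C before compound or ATP addition.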
Assay [6] can be described thus: p53 small molecule agonists, cell-based qHTS assay with human liver microsomes (AID 1963577). Summed up:
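p53RE-bla reporter cells were pre-incubated 5 h at 37 C, then treated with compounds plus human liver microsomes (0.5 mg/mL final) and NADPH (0.5 mg/mL final) for 16 h at 37 C. Beta-lactamase activity was read by LiveBLAzer fluorescence after 2 h at room temperature.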

A short description of assay [7]: p53 small molecule agonists, cell-based qHTS assay with rat liver microsomes (AID 1963578). Summed up:
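p53RE-bla cells were exposed to compounds together with rat liver microsomes (0.5 mg/mL final) and NADPH (0.5 mg/mL final) for 16 h at 37 C, then read by LiveBLAzer beta-lactamase fluorescence after 2 h at room temperature.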

A short description of assay [8]: p53 small molecule agonists, cell-based qHTS assay with human liver microsomes: qHTS cell viability counter screen (AID 1963579). Further: nearly all actives have a fitted effect of over 45% in size. Further: potency means the concentration at half of the fitted maximal effect. Summed up: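 p53RE-bla cells (4,000/well) were pre-incubated 5 h at 37 C, then given compounds in DMSO plus human liver microsomes (0.5 mg/mL final) and NADPH (0.5 mg/mL final) for 16 h at 37 C. Viability was read by CellTiter-Glo luminescence.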

A short description of assay [9]: p53 small molecule agonists, cell-based qHTS assay with rat liver microsomes: qHTS cell viability counter screen (AID 1963580). Further: nearly all actives have a fitted effect of over 45% in size. Further: potency means the concentration at half of the fitted maximal effect. Summed up: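 Viability is assessed in parallel with the p53 reporter read: HCT-116 p53RE-bla cells receive compounds plus rat microsomes and NADPH (0.5 mg/mL final apiece), incubate 16 h at 37 C, and then CellTiter-Glo luminescence is recorded.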

The nature of assay [10]: p53 small molecule agonists, cell-based qHTS assay: qHTS cell viability counter screen (AID 1963581). Further: nearly all actives have a fitted effect of over 45% in size. Summed up:
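In the same plates used for the p53 bla reporter, HCT-116 cells given compounds for 16 h at 37 C received CellTiter-Glo; luminescence was recorded 30 min later at room temperature.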

The nature of assay [11]: p53 small molecule agonists, cell-based qHTS assay (AID 1963582; active means well fitted activation curve with a large enough effect in the signal ratio in the repeat runs, not every such curve was filed as active; the % refers to the signal ratio). Summed up:
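Compounds are pin-transferred in DMSO onto p53RE-bla cells and incubated 16 h at 37 C. The B/G FRET beta-lactamase substrate is then applied for 2 h at RT and fluorescence recorded.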

The target of assay [12] is 5-hydroxytryptamine receptor 2A (Homo sapiens) (UniProt P28223). Briefly: 5-hydroxytryptamine receptor 2A (HTR2A) small molecule agonists, cell-based qHTS assay (AID 1963587). Further: nearly all actives have a fitted effect of over 30% in size. Summed up:
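CHO cells stably expressing human HTR2A, plated 18 h, loaded with calcium dye 1 h at 37 C. Agonist mode: compounds added and intracellular calcium fluorescence recorded kinetically for 2 min at 1 sec intervals.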

Assay [13] has as its target Muscarinic acetylcholine receptor M1 (Homo sapiens) (UniProt P11229). The assay can be described thus: Cholinergic receptor muscarinic 1 (CHRM1) small molecule antagonists, cell-based qHTS assay (AID 1963588). Further: nearly all actives have a fitted effect of over 40% in size. Summed up: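 CHRM1-CHO calcium-flux assay, antagonist mode. Cells were seeded 18 h, dye-loaded 1 h at 37 C and given compound for 5 min at RT, then acetylcholine was added at 50nM. FDSS fluorescence was read 3 min; 15 concentrations, three runs.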

For assay [14] the target is unchanged. The assay can be described thus: Cholinergic receptor muscarinic 1 (CHRM1) small molecule agonists, cell-based qHTS assay (AID 1963589). Further: nearly all actives have a fitted effect of over 35% in size. Summed up: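 Each compound was tested at 15 concentrations across three independent runs on dye-loaded CHO cells stably expressing human CHRM1, reading intracellular calcium fluorescence kinetically at 1 sec intervals.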

For assay [15], the target named is Beta-2 adrenergic receptor (Homo sapiens) (UniProt P07550). Briefly: Adrenergic beta2 receptor (ADRB2) small molecule antagonists, cell-based qHTS assay (AID 1963592). Further: series mostly up to about 92 µM; nearly all actives have a fitted effect of over 50% in size. Summed up: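 Cells (CHO, stable ADRB2 overexpression) incubated 18-20hr at 37C; compounds added from DMSO; agonist mix (1nM isoproterenol, 100uM IBMX, 25uM Ro-20-1724) added; 0.5hr RT; d2-cAMP and anti-cAMP-cryptate added; 1hr RT; 665/615 nm read.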
Beta-2 adrenergic receptor (Homo sapiens), sequence (P07550 whole entry, looked up): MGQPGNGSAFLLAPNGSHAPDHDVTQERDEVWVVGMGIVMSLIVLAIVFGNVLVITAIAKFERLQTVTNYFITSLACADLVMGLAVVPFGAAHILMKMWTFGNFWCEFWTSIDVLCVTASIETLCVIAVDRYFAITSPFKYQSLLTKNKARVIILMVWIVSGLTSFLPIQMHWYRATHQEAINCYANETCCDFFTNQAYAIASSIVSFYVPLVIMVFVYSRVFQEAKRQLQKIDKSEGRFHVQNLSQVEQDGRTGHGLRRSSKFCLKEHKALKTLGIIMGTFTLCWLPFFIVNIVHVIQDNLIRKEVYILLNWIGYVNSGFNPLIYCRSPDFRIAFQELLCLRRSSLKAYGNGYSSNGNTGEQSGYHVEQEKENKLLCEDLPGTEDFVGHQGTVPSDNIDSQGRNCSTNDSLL

Assay [16] addresses D(2) dopamine receptor (Homo sapiens) (UniProt P14416). The assay can be described thus: Dopamine D2 receptor (DRD2) small molecule antagonists, cell-based qHTS assay (AID 1963595; active means well fitted inhibition curve with a large enough effect in the signal ratio in the repeat runs, with a control signal flat; the % refers to the signal ratio). Summed up: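 Cells were plated and grown for 24 h at 37 °C. Ro20-1724 (0.1 mM final) went in first, then compound for 10 min. NKH477 (200 nM) with quinpirole (12 nM) followed for 30 min at RT, then HTRF detection reagents for 1 h.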

Assay [17] can be described thus: cAMP Responsive Elements (CRE) small molecule agonists, cell-based qHTS assay (AID 1963590). Summed up: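 Cell line: CRE-bla HEK 293T; medium DMEM/10% dialyzed FBS/0.1 mM NEAA/1 mM pyruvate/25 mM HEPES; 3 h compound exposure; beta-lactamase FRET readout after 2 h substrate loading at RT.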
Assay [18] can be described thus: cAMP Responsive Elements (CRE) small molecule antagonists, cell-based qHTS assay (AID 1963591; active means well fitted inhibition curve with a large enough effect in the signal ratio in the repeat runs, not every such curve was filed as active; the % refers to the signal ratio). Summed up: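 Inhibition of NKH477-driven (0.25 uM final) CRE-beta-lactamase signal in HEK293T cells, 3 h compound exposure at 37 °C, detected by FRET substrate fluorescence.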
For assay [19], the target named is Beta-2 adrenergic receptor (Homo sapiens) (UniProt P07550). Briefly: Adrenergic beta2 receptor (ADRB2) small molecule agonists, cell-based qHTS assay (AID 1963593).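 Further: CHO cells stably overexpressing human ADRB2.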 Summed up: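 CHO cells stably over-expressing ADRB2 were plated overnight at 37C, then dosed with compounds plus a stimulation mix containing 100uM IBMX and 25uM Ro-20-1724 for 0.5hr at room temperature. cAMP was measured by HTRF competition, 1hr.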

Assay [20] addresses D(2) dopamine receptor (Homo sapiens) (UniProt P14416). The assay can be described thus: Dopamine D2 receptor (DRD2) small molecule agonists, cell-based qHTS assay (AID 1963594). Further: nearly all actives have a fitted effect of over 35% in size. Summed up:
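HEK293 cells stably expressing human DRD2, pre-treated with PDE inhibitor Ro20-1724 (0.1 mM final) and compound 10 min at room temperature, then stimulated with NKH477 (200nM […]) for 30 min. cAMP read by HTRF (665/620 nm).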

5-hydroxytryptamine receptor 2A (Homo sapiens), sequence (P28223 whole entry, looked up): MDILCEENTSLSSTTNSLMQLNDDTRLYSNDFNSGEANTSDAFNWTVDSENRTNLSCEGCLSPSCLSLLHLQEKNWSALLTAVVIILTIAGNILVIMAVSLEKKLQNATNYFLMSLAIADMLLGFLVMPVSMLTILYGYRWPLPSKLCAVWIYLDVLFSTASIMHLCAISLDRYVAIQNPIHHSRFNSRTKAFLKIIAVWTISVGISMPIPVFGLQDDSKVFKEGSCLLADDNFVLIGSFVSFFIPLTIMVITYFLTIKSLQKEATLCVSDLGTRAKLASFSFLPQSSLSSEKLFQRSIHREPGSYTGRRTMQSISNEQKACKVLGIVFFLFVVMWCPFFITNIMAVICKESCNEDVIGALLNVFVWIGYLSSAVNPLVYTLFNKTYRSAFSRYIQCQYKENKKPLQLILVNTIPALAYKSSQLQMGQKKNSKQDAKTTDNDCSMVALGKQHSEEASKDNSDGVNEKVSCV
KiSS-1 receptor (Homo sapiens), sequence (Q969F8 whole entry, looked up): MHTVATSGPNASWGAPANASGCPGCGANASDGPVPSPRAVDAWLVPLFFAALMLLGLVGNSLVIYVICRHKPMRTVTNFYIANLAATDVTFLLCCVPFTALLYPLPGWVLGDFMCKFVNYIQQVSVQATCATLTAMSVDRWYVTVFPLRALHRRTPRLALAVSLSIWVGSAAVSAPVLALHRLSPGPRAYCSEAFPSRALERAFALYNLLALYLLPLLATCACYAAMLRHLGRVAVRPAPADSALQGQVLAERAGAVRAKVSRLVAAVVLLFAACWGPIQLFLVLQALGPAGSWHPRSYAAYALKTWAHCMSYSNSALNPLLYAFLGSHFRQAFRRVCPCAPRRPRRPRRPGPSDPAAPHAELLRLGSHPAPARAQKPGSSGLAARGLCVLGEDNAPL
Muscarinic acetylcholine receptor M1 (Homo sapiens), sequence (P11229 whole entry, looked up): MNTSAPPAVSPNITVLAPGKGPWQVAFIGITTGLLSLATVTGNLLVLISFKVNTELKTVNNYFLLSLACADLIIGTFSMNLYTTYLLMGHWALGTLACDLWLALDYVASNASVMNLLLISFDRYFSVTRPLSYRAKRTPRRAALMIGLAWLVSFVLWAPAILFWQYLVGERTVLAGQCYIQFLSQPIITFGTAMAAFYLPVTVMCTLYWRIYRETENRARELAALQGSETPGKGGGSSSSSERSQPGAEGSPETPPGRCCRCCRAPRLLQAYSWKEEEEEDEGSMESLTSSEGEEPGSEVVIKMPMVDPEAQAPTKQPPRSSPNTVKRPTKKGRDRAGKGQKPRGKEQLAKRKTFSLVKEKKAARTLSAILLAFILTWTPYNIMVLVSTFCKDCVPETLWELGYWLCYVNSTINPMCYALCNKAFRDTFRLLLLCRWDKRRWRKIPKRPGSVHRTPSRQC
D(2) dopamine receptor (Homo sapiens), sequence (P14416 whole entry, looked up): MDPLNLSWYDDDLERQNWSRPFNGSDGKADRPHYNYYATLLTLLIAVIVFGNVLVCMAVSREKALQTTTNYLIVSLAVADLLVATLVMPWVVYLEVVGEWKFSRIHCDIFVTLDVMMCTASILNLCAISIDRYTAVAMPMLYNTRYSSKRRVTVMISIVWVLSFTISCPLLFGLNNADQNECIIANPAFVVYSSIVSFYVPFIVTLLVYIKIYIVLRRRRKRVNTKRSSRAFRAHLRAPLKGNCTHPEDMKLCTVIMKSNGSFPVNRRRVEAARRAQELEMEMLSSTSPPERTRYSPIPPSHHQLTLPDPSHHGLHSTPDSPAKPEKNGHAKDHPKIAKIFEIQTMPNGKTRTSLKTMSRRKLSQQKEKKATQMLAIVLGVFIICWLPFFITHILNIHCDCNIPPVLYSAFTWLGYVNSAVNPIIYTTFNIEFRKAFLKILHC

Take `c1ccc(Nc2cccc3ccccc23)cc1`: the Potency was 61.9 µM (active) in assay [1]; “inactive and 68.6 µM (active)” in assay [2]; 46.4 µM (active) in assay [8]. Moreover, the Potency result in assay [3], in [4], in assay [5], in assay [6], in assay [7] and in [9] was “inactive” in each case. The Potency entry in [10], in [11], in assay [12], in [13], in assay [14] and in [15] was “inactive” in each case. In addition, the Potency entry in assay [16] was “inactive”.
`CC(C)=CCCC(C)CCOC(=O)C(C)C` (configuration not stated): the Potency entry in assay [1], in assay [2], in assay [3], in assay [4], in [5] and in assay [6] was “inactive” each time. Also, the Potency entry in [7], in assay [8], in [9], in [10], in [12] and in assay [13] was “inactive” each time. Besides, the Potency result in assay [14], in assay [17], in assay [18], in [15], in assay [19] and in assay [20] was “inactive” each time. Besides, in assay [16], the Potency result was “inactive”.
As to `COC(=O)c1sccc1S(N)(=O)=O`, the Potency entry in assay [1], in assay [2], in [3], in [4], in assay [5] and in assay [6] was “inactive” each time. Further, the Potency entry in [7], in assay [8], in assay [9], in [10], in assay [11] and in assay [12] was “inactive” throughout. Also, the Potency result in assay [13], in assay [14], in assay [17], in assay [18], in assay [15] and in assay [16] was “inactive” each time.
On to `Cc1oncc1C(=O)Nc1ccc(C(F)(F)F)cc1`, for which the Potency entry in [1], in [3], in [4], in assay [5], in assay [6] and in assay [7] was “inactive” throughout. Also, the Potency result in [10], in assay [11], in assay [18], in [15] and in assay [20] was “inactive” throughout. The Potency is 27.3 µM (active) and inactive in assay [2]; 20.4 µM (active) and inactive in assay [8]; 20.4 µM (active) in assay [9].
As for `O=C(NCN1CCOCC1)c1cnccn1`, the Potency result in assay [1], in assay [2], in [3], in assay [4], in assay [5] and in assay [6] was “inactive” in each case. Moreover, the Potency entry in assay [7], in assay [8], in assay [9], in assay [10], in assay [11] and in assay [12] was “inactive” throughout. Besides, the Potency result in [13], in assay [17], in assay [18], in [15], in [19] and in assay [20] was “inactive” throughout. Besides, the Potency entry in assay [16] was “inactive”.
For the compound `O=[Si]=O`, the Potency entry in assay [1], in assay [2], in [3], in assay [4], in assay [5] and in assay [6] was “inactive” throughout. In addition, the Potency entry in assay [7], in assay [8], in [9], in assay [10], in assay [12] and in [13] was “inactive” each time. Moreover, the Potency result in [14], in assay [17], in [18], in [15], in [19] and in [20] was “inactive” each time. The Potency entry in [16] is “inactive”.
Consider `Cc1occc1SSc1ccoc1C`, for which the Potency result in assay [1], in assay [3], in assay [4], in assay [5], in assay [6] and in assay [7] was “inactive” in each case. The Potency result in [8], in assay [9], in [10], in assay [12], in assay [13] and in [14] was “inactive” each time. The Potency result in assay [17], in assay [18], in [15] and in [20] was “inactive” each time. Also, in assay [2], the Potency is 61.1 µM (active).
